# FLuc modulator: qHTS profiling assay for firefly luciferase inhibitor/activator using purifed enzyme and Km concentrations of substrates (counterscreen for miR-21 project); Luciferin 4-monooxygenase (Photinus pyralis), P08659; Potency, µM (titrated, usually from 57.5 µM), most hits filed as inhibitors; purified FLuc, Km substrates, luminescence inhibition; 360,000 tested, 6.9% active; AID 588342, 2011; also: nearly all actives have a fitted effect of over 55% in size
# Target sequence (P08659 whole entry, looked up): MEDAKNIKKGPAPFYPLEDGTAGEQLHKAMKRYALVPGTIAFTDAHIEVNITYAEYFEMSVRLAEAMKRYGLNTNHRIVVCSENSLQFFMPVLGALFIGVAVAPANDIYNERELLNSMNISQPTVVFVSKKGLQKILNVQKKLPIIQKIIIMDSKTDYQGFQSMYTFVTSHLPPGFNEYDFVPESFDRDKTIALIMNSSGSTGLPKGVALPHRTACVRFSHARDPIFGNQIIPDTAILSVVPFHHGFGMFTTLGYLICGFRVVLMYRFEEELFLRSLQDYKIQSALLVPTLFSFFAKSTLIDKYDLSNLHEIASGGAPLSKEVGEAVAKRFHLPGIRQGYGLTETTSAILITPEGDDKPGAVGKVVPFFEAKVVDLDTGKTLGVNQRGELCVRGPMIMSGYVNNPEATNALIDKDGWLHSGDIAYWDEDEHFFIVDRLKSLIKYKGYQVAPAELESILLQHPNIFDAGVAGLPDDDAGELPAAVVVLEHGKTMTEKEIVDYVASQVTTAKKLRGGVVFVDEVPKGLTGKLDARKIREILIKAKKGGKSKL
#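 Purified P. pyralis luciferase (10nM final) with 10uM D-luciferin and 10uM ATP (Km levels) in 50mM Tris acetate pH 7.5, 10mM Mg acetate, 0.01% Tween-20, 0.05% BSA; qHTS 6-point titration, ~60 µM downward; luminescence read.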
# ELG1 genotox: qHTS screen for small molecules that induce genotoxicity in human embryonic kidney (HEK293T) cells expressing luciferase-tagged ELG1; HEK293T ELG1-luciferase reporter, luminescence, 16 h; Potency, µM (doses to about 46 µM), actives largely listed as activators; 330,000 tested, 1.3% active; AID 504466, 2011; also: nearly all actives have a fitted effect of over 60% in size
#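 After overnight (16 hr) compound treatment at 37 °C, ELG1-luciferase HEK293T cells were lysed with ONE-Glo; luminescence quantified 30 min later at room temperature.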
# SMN2 splice up: qHTS Assay for Enhancers of SMN2 Splice Variant Expression; HEK293 SMN2-luciferase splicing reporter, luminescence, 30-36 h; AID 1458, 2008; Potency, µM (highest dose often 46.1 µM), most hits filed as activators; 210,000 tested, 2.8% active; also: nearly all actives have a fitted effect of over 55% in size
#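 qHTS luciferase splicing reporter: luminescence rises when SMN2 exon 7 is included in transfected HEK293 cells. Compound exposure lasted 30-36 h at 37C, with 4.5 mM final sodium butyrate as control, followed by a ONE-Glo read.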
# ELG1 DNA repair: qHTS screen for small molecules that inhibit ELG1-dependent DNA repair in human embryonic kidney (HEK293T) cells expressing luciferase-tagged ELG1 | HEK293T ELG1-luciferase reporter, luminescence, 16 h; DNA damage induced by 5-fluorouridine | Potency, µM (titrated, usually from 46.1 µM), actives largely listed as inhibitors | 330,000 tested, 2.3% active | AID 504467, 2011; also: nearly all actives have a fitted effect of over 55% in size
#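 DMSO vehicle served as the neutral condition. Each well held 2,000 cells given 5-fluorouridine plus compound; after 16 hr at 37 °C/5% CO2, ONE-Glo was added and luciferase measured 30 min later.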
# NPC1 prom act: qHTS Assay for NPC1 Promoter Activators; AID 485313, 2010; 320,000 tested, 2.4% active; Potency, µM (top dose mostly 9.22 µM), most hits filed as activators; Huh7 NPC1 promoter luciferase reporter, 24 h; also: nearly all actives have a fitted effect of over 60% in size
#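 NPC1 promoter–luciferase Huh7 cells; 24 h compound; luminescence.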
# Rab9 promoter act: qHTS Assay for Rab9 Promoter Activators. Huh7 Rab9 promoter-luciferase reporter, luminescence, 24 h. Potency, µM (top dose mostly 9.22 µM), actives largely listed as activators. 320,000 tested, 2.8% active. AID 485297, 2010; also: nearly all actives have a fitted effect of over 60% in size
#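 Cells were plated at 1500 per well in reduced-serum medium with 10% FBS and left 2 h. Compound in DMSO was then added for 24 h at 37 °C. Reporter signal was read by luminescence after 10 min with luciferase detection reagent.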
# Numbers stand for hits; n = inactive; u = inconclusive; x = not tested or not shown. Shown are actives, neighbours in structure and some others; about 9.2% of the full set was active somewhere. Calls follow the shape of the dose curve; as a rule, active = well fitted curve in the direction sought with a large enough effect; inconclusive = small, poorly fitted or top-dose-only effect, or another doubt; inactive = no such curve, though single readings can be large; an effect the other way counts as inactive or inconclusive.
SMILES,FLuc modulator,ELG1 genotox,SMN2 splice up,ELG1 DNA repair,NPC1 prom act,Rab9 promoter act
COc1cc(NC(=O)Cc2ccccc2)nc(OC)n1,n,n,x,n,n,n
CCc1onc(C)c1C(=O)Nc1ccc2c(c1)OCO2,n,n,x,n,n,n
COc1ccc(/C=C/C(=O)Nc2ccc(C)c(S(=O)(=O)N3CCOCC3)c2)cc1,x,n,x,21µM,x,x
Nc1ncnc(Nc2ccc(F)cc2)n1,n,n,n,n,n,n
CC1=C(C(=O)OCc2ccc3c(c2)OCO3)C(c2ccccc2)NC(=O)N1 (stereo unspecified),n,n,n,2.1µM,n,n
Cc1cc(C(=O)C(=O)Nc2nncs2)c(C)n1-c1ccc(Cl)cc1,n,x,x,x,x,x
O=C(NCCc1ccc(Cl)cc1)c1ccc2c(c1)N(Cc1ccccc1)CCS2,n,x,u,x,x,x
CCOC(=O)c1sc(NC(=O)CSc2n[nH]c(-c3ccncc3)n2)c(C#N)c1C,n,n,x,18.4µM,n,n
CC(=O)Nc1nc(CCN2C(=O)c3ccccc3C2=O)cs1,n,n,n,n,n,n
Cc1cccc(NC(=O)C2CCN(S(=O)(=O)c3c(C)noc3/C=C/c3ccco3)CC2)n1,n,n,n,13µM,n,n
O=C1OC(c2ccc3c(c2)OCO3)=N/C1=C\c1ccc(C(=O)O)cc1,0.135µM,n,x,n,n,n
O=C(N/N=C/c1ccc(OC(F)F)cc1OC(F)F)c1cccc(S(=O)(=O)N2CCOCC2)c1,n,n,n,n,n,n
CCOC(=O)c1c(NC(=O)c2cc(-c3ccc(Br)cc3)on2)sc(C)c1C,n,x,n,x,x,x
O=C(CN1CCSC1=O)N1CCN(S(=O)(=O)c2ccc(F)cc2)CC1,n,n,x,n,n,n
CCCCCOc1ccccc1CN1C(=O)C(=O)c2cc(C)ccc21,n,x,n,x,x,x
O=C(NCc1cccs1)c1cc(C2CC2)on1,u,23.1µM,n,u,n,u
Cc1ccc(C)c(NC(=O)C(=O)NCCc2csc3nc(-c4ccccc4C)nn23)c1,n,x,x,x,x,x
O=C(CC(SCCO)c1ccc2c(c1)OCO2)c1cccs1 (stereo unspecified),13µM,u,n,u,u,4µM
COc1cc(-c2cc(N)n(S(=O)(=O)c3ccc(F)cc3)n2)cc(OC)c1OC,n,n,n,n,n,n
CC(=O)Oc1ccc(C(=O)Nc2cccc(C(=O)Nc3ccccc3C(=O)O)c2)cc1,11µM,n,x,n,n,n
CC(/C=N\NC(=O)c1ccc(C)nc1)=C\c1ccccc1,8.49µM,n,n,n,n,n
CCc1ccc(/C=C2/SC(=S)N(CCC(=O)Nc3cccnc3)C2=O)cc1,0.85µM,n,x,n,n,n
CC(NS(=O)(=O)c1ccc(Cl)cc1)C(=O)OCC(=O)c1ccc[nH]1 (stereo unspecified),n,n,x,n,n,n
CN(c1ccccc1)S(=O)(=O)c1cccc(NC(=O)c2nn(C)c(=O)c3ccccc23)c1,x,n,x,18µM,n,n
COc1ccc(/C=C(\C#N)C(=O)NCC(c2ccc(F)cc2)N2CCOCC2)cc1 (stereo unspecified),n,n,x,n,n,n
SMILES,FLuc modulator,ELG1 genotox,SMN2 splice up,ELG1 DNA repair,NPC1 prom act,Rab9 promoter act
COc1ccc(CCNC(=O)Cn2nnc(-c3ccc(OC)c(OC)c3)n2)cc1OC,n,n,n,u,n,n
CSc1ccccc1C(=O)Nc1nc2ccccc2c(=O)[nH]1,19µM,n,x,u,n,2.8µM
O=C(c1cc2ccccc2oc1=O)N1CCOCC1,12µM,u,x,u,u,u
CCOC(=O)C1(Nc2nccs2)Sc2ccccc2NC1=O (stereo unspecified),u,n,n,7.3µM,n,n
CCCCC(=O)N1CCN(c2nc3ccc(OCC)cc3s2)CC1,13.5µM,n,x,n,n,n
COc1cc(C=O)ccc1OCC(=O)Nc1cccc(S(=O)(=O)N(C)c2ccccc2)c1,n,n,x,u,n,n
Cc1cc(C)c(O)c(-c2cc(C(=O)Nc3c(C)n(C)n(-c4ccccc4)c3=O)[nH]n2)c1,n,n,x,n,n,n
Cc1cccc(NC(=O)c2ccc3nccnc3c2)n1,u,u,x,u,u,n
C/C(=N/N=C(\C)c1ccccc1O)c1ccccc1O,u,u,x,u,u,n
O=[N+]([O-])c1cccc(/C=N/Nc2nccnc2Cl)c1,12µM,u,u,u,2.8µM,2µM
CN1CCN(S(=O)(=O)c2ccc(Nc3cccc(Cl)c3)c([N+](=O)[O-])c2)CC1,n,n,x,n,n,n
COc1ccc(CCC(=O)OCC(=O)NC(=O)c2ccc(Cl)cc2)cc1,x,n,x,n,x,x
COC(=O)c1sc(N2CCN(c3ccc(Cl)cc3)CC2)nc1N,n,n,n,23.1µM,n,n
O=C(Nc1ccc2c(c1)OCCO2)c1cc2ccccc2o1,1.1µM,u,1.3µM,u,0.89µM,0.45µM
Cc1cnn2c(C3CC3)ccnc12,n,n,n,n,n,n
COc1ccc(/C=N/Nc2nc(-c3cccnc3)nc3ccccc23)cc1OC,2.1µM,n,x,6.5µM,n,n
CCc1ccc(OCC(=O)Nc2cc(S(=O)(=O)CC)ccc2O)cc1,24µM,n,n,n,n,n
CC(=O)Nc1ccc2oc(-c3ccccc3Br)nc2c1,2.4µM,1.8µM,11µM,u,0.89µM,0.45µM
CCN(Cc1ccccc1)S(=O)(=O)c1cc(C(=O)NC2CCCCCC2)ccc1OC,n,n,n,u,n,n
O=C(Nc1cccc(-c2cnc3ccccc3n2)c1)c1cccc(NC(=O)c2ccco2)c1,10.7µM,n,u,10.3µM,n,n
O=C(NCCS(=O)(=O)N1CCN(c2ccccc2)CC1)C1CC1,n,n,x,n,n,n
C/C(N)=C(/C#N)C(=O)CSc1nnc(Nc2c(C)cccc2C)s1,n,n,n,n,n,n
O=C1NCCC/C1=N/Nc1cc(F)ccc1F,19µM,u,x,u,u,u
CCn1c(COc2ccccc2)nc2ccccc21,u,n,n,u,n,n
Cc1cc(C)c2nc(N3CCC(C(=O)NCc4ccccn4)CC3)sc2c1,16.9µM,n,n,u,n,n
SMILES,FLuc modulator,ELG1 genotox,SMN2 splice up,ELG1 DNA repair,NPC1 prom act,Rab9 promoter act
O=C(O)c1cccc(NCc2cccnc2)c1,n,n,n,u,n,n
O=c1[nH]c(CSc2ccccn2)nc2c1oc1ccccc12,2.7µM,u,1µM,u,3.5µM,0.79µM
CC(=O)Nc1ccc(CN2CCCCCCC2)cc1,n,n,n,n,n,n
C/C(=N\Nc1nc(C(C)(C)C)cs1)c1ccc(O)cc1,21µM,u,x,u,u,u
Cc1ccc2nc(CN3CCN(C(=O)Nc4cccc(C)c4C)CC3)oc2c1,n,x,x,x,x,x
CC(C)c1ccc(NC(=O)c2cc3sc(Cl)cc3n2C)cc1,3.4µM,x,n,x,x,x
